Our source for the binding signal values is publication PMC5869772, “Quantitative profiling of BATF family proteins/JUNB/IRF hetero-trimers using Spec-seq”.

The test deals with T1, BATF2 (bZIP);JUNB (human;human, UniProt Q8N1L9;P17275 1-142;148-347, |).
T1 sequence 1: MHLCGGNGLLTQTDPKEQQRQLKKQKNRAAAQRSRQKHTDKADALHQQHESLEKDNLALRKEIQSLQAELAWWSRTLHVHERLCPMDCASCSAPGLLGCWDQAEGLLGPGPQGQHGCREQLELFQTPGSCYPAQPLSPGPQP
T1 sequence 2: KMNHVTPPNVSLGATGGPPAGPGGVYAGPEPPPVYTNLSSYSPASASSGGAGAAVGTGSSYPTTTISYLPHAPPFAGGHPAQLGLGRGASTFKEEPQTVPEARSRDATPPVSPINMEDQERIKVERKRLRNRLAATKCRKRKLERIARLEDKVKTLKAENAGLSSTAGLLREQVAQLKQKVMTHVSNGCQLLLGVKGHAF
The experiment in a line: Spec-seq (EMSA and sequencing of bound and unbound bands); 100 nM BATFx-JUNB, 1 uM dsDNA library, 50 mM K acetate, 20 mM Tris-acetate, 10 mM Mg acetate, 100 ug/ml BSA, pH 7.9, 10% glycerol, 30 min on ice; native 9% PAGE at 4 C; low values mean tight binding. Conditions: protein: recombinant;recombinant; tags: N-terminal mCherry-TEV, cleaved off;C-terminal 6His; copies: 1;1; dsDNA, one strand shown. The method, boiled down:
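The protein, at 100 nM, was incubated with 1 μM double-stranded degenerate DNA library for 30 min on ice in NEB Cutsmart buffer with 10% glycerol, then resolved by native 9% PAGE at 4 °C. Excised bound and unbound bands were PCR-barcoded and Illumina-sequenced, and each sequence's relative binding energy in kT is −ln of its bound/unbound read-count ratio.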
As for “GATAGTCTCATTTTCACCCCGTGAAATGAGTTAGTTGTTCCATTACAGTATCTGT”, the binding signal was determined as 0.988 kT.

Take “GATAGTCTCATTTTCACCCCGTGAAATGACTCACTTGTTCCATTACAGTATCTGT”: the binding signal is -0.378 kT. For the sequence “GATAGTCTCATTTTCACCCCGTGAAAGGACGTCATTGTTCCATTACAGTATCTGT”, the binding signal was found to be 0.108 kT. Take “GATAGTCTCATTTTCACCCCGTGAAATGACTTAGTTGTTCCATTACAGTATCTGT”: the binding signal is 0.47 kT. Regarding “GATAGTCTCATTTTCACCCCGTGAAATGAGCCACTTGTTCCATTACAGTATCTGT”, the binding signal turned out to be 1.34 kT. Consider “GATAGTCTCATTTTCACCCCGTGAAATGAGTCGCTTGTTCCATTACAGTATCTGT”, for which the binding signal stood at 1.18 kT. On to “GATAGTCTCATTTTCACCCCGTGAAATGAGTCTCTTGTTCCATTACAGTATCTGT”, for which the binding signal is 1.09 kT. With “GATAGTCTCATTTTCACCCCGTGAAATGAGTCATTTGTTCCATTACAGTATCTGT” the figure was -0.903 kT. In the case of “GATAGTCTCATTTTCACCCCGTGAAATGGCTCATTTGTTCCATTACAGTATCTGT”, the binding signal is 1.11 kT.

With “GATAGTCTCATTTTCACCCCGTGAAATTACTCATTTGTTCCATTACAGTATCTGT”, the binding signal was -0.323 kT. As for “GATAGTCTCATTTTCACCCCGTGAAATGACTCGTTTGTTCCATTACAGTATCTGT”, the figure is 0.491 kT; as for “GATAGTCTCATTTTCACCCCGTGAAATGAGTCCCTTGTTCCATTACAGTATCTGT”, 1.38 kT. For “GATAGTCTCATTTTCACCCCGTGAAATGACGTGATTGTTCCATTACAGTATCTGT”, the binding signal is -0.181 kT. Consider “GATAGTCTCATTTTCACCCCGTGAAATGACTCGATTGTTCCATTACAGTATCTGT”, for which the binding signal worked out at 0.519 kT. Take “GATAGTCTCATTTTCACCCCGTGAAATGTCTCATTTGTTCCATTACAGTATCTGT”: the binding signal stood at 0.93 kT. Take “GATAGTCTCATTTTCACCCCGTGAAATGAGTCCTTTGTTCCATTACAGTATCTGT”: the binding signal is 1.09 kT. Turning to “GATAGTCTCATTTTCACCCCGTGAAAGGACTCATTTGTTCCATTACAGTATCTGT”, the binding signal worked out at 0.9 kT. With “GATAGTCTCATTTTCACCCCGTGAAATGAGGCAGTTGTTCCATTACAGTATCTGT” the figure was 1.36 kT; with “GATAGTCTCATTTTCACCCCGTGAAATGAGGCAATTGTTCCATTACAGTATCTGT”, 1.12 kT; with “GATAGTCTCATTTTCACCCCGTGAAAGTGGGTCATTGTTCCATTACAGTATCTGT”, 0.822 kT. With “GATAGTCTCATTTTCACCCCGTGAAAAGAGTCATTTGTTCCATTACAGTATCTGT” the figure was 0.416 kT; with “GATAGTCTCATTTTCACCCCGTGAAATGACTCGCTTGTTCCATTACAGTATCTGT”, 0.667 kT. In the case of “GATAGTCTCATTTTCACCCCGTGAAAACGAGTCATTGTTCCATTACAGTATCTGT”, the binding signal was -0.0168 kT.

Turning to “GATAGTCTCATTTTCACCCCGTGAAATGATGTCATTGTTCCATTACAGTATCTGT”, the binding signal is -0.708 kT. On to “GATAGTCTCATTTTCACCCCGTGAAATGACGTTATTGTTCCATTACAGTATCTGT”, for which the binding signal came out at 0.0695 kT. Consider “GATAGTCTCATTTTCACCCCGTGAAATGAGGTCATTGTTCCATTACAGTATCTGT”, for which the binding signal came to 0.096 kT.

On to “GATAGTCTCATTTTCACCCCGTGAAAAGGAGTCATTGTTCCATTACAGTATCTGT”, for which the binding signal turned out to be 0.436 kT.

Take “GATAGTCTCATTTTCACCCCGTGAAAATGCGTCATTGTTCCATTACAGTATCTGT”: the binding signal is -0.552 kT. For the sequence “GATAGTCTCATTTTCACCCCGTGAAATGACACACTTGTTCCATTACAGTATCTGT”, the binding signal was determined as 0.55 kT. As to “GATAGTCTCATTTTCACCCCGTGAAATTGCGTCATTGTTCCATTACAGTATCTGT”, the binding signal is -0.761 kT.

Regarding “GATAGTCTCATTTTCACCCCGTGAAATGAGTTACTTGTTCCATTACAGTATCTGT”, the binding signal is 0.967 kT. “GATAGTCTCATTTTCACCCCGTGAAATGAGTCTGTTGTTCCATTACAGTATCTGT”: the binding signal is 1.09 kT. Regarding “GATAGTCTCATTTTCACCCCGTGAAATGTGTCATTTGTTCCATTACAGTATCTGT”, the binding signal was -0.022 kT.
